Many of the other results were omitted from the sample, so hits are more common in it than they were.
CD40 NFkB inh = CD40 pathway inhibition in BL2 cells | inhibition, % at 10 µM | actives 0.94% (n = 83,000) | BL2 NF-kB luciferase reporter, CD40L-induced, 4 h;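 active means mean inhibition of at least 50% with a set share of replicates also reaching that level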
Large screens that a line does not name were inactive; [ ] = another dose, or the depositor's remark.

COc1ccc(C(=O)ON=C2CCN(C)CC2)cc1	none
O=C(c1cccnc1)N1C[C@H]2[C@@H](c3ccccc31)[C@@H](CO)N2C(=O)Nc1ccccc1	none
O=C(C[C@H]1CC[C@@H]2[C@H](COC[C@@H](O)CN2C(=O)Nc2ccccc2)O1)NCc1ccccc1F	none
CS(=O)(=O)N1[C@@H](C#N)[C@H](c2ccc(-c3ccccc3F)cc2)[C@@H]1CO	none
Oc1cc2c(cc1C(c1ccc(Br)cc1)N1CCCC1)OCO2 (stereo not drawn)	CD40 NFkB inh 86.3
C[C@@H]1CN([C@H](C)CO)C(=O)c2cc(NS(=O)(=O)c3ccc(Cl)cc3)ccc2O[C@@H](C)CCCCO[C@H]1CN(C)Cc1ccc(Cl)c(Cl)c1	none
CCN(CC)CC(=O)Nc1c(C)cc(C(C)(C)C)cc1C	none
N#C[C@@H]1[C@H](c2ccccc2-c2ccc(F)cc2)[C@H](CO)N1C(=O)NC1CCCC1	none
Cc1ccccc1OCC(=O)Nc1ccc2c(c1)C(=O)c1ccccc1C2=O	none
Cc1ccccc1OCC(=O)Nc1cccc(C(=O)O)c1	CD40 NFkB inh 91.2
OC(COC(c1ccc(F)cc1)c1ccc(F)cc1)CN1CCCC1 (stereo not drawn)	none
COc1ccc(S(=O)(=O)Nc2ccc3c(c2)C(=O)N([C@@H](C)CO)C[C@H](C)[C@@H](CN(C)Cc2ccc(C(F)(F)F)cc2)OCCCC[C@@H](C)O3)cc1	CD40 NFkB inh 76[25 µM]
C[C@H](CO)N1C[C@H](C)[C@H](CN(C)C(=O)[C@H](C)c2ccccc2)OCc2ccccc2-c2c(n(C)c3ccccc23)C1=O	none
O=C(Nc1ccccc1)N1C[C@@H]2N[C@H](C1)[C@@H]2c1ccc(/C=C/c2ccccc2)cc1	none
O=C(NC1CCC1)[C@H]1[C@H](CO)[C@H]2Cn3c(ccc(-c4ccccc4)c3=O)[C@@H]1N2	none
O=C(c1ccc(F)cc1)N1[C@@H]2CNc3ccccc3[C@@H]2[C@@H]1CO	none
CC(C)C#Cc1ccc([C@H]2[C@H](C#N)N(C(=O)c3ccccn3)[C@H]2CO)cc1	none
Cn1cnnc1SCc1ccc(-c2ccc(Br)cc2)o1	CD40 NFkB inh 80
N#CC1(NC(=O)COC(=O)c2cc([N+](=O)[O-])ccc2N2CCOCC2)CCCCC1	none
CC(=NNC(=S)N1CC2CCC(CC2)C1)c1cnccn1	none
CCCCC(CC)C(=O)Nc1ncc([N+](=O)[O-])s1 (stereo not drawn)	none
Cc1ccc(C(OCC(O)CNCc2ccc(F)cc2)c2ccccc2)cc1 (stereo not drawn)	CD40 NFkB inh 50
O=C(C[C@H]1CC[C@@H]2[C@H](COC[C@H](O)CN2C(=O)c2ccncc2)O1)NCc1cc(F)cc(F)c1	none
CCSc1ccc(-c2cc(NC=O)c3ncc(-c4cccc(C(=O)N(C)C)c4)n3c2)cc1	CD40 NFkB inh 51
CC(C)NC(=O)N[C@H]1CC[C@@H](CC(=O)NCCCN(C)C)O[C@@H]1CO	none
O=c1oc(-c2cccnc2)nc2ccccc12	none
CCC(=O)N1Cc2cc(C(=O)N3CCCCC3)nc(-c3cccc(-c4cccnc4)c3)c2[C@H]1CCO	none
C[C@@H]1CN([C@H](C)CO)C(=O)Cc2cc(NS(=O)(=O)c3ccc(F)cc3)ccc2O[C@@H]1CN(C)Cc1ccc(C(F)(F)F)cc1	none
CC(=O)NC[C@@H]1[C@H](c2ccc(C3=CCCC3)cc2)[C@H](CO)N1C(=O)NC(C)C	none
C[C@@H](N)C(=O)N[C@H]1CCC2C3CC=C4C[C@@H](O)CC[C@]4(C)C3CC[C@@]21C (stereo partly drawn)	none
CO[C@@H]1CN(C)C(=O)c2ccc(NC(=O)C3CC3)cc2OC[C@@H](C)N(Cc2cccnc2)C[C@@H]1C	none
CC(NCC(O)CP(=O)(O)CC1CCCCC1)c1ccc(Cl)c(Cl)c1 (stereo not drawn)	none
COc1cc(C(=O)NNC(=O)/C=C/c2ccccc2)cc(OC)c1OC	none
CCc1csc(N2[C@H](C#N)[C@@H](c3ccc(-c4ccc(F)cc4)cc3)[C@@H]2CO)n1	none
O=C(c1ccc(Cl)c(Cl)c1)N1CCC(O)(CN2CCOCC2)CC1	none
Cc1ccc(S(=O)(=O)N(C)C[C@@H]2Oc3ccc(NC(=O)CCCN(C)C)cc3C(=O)N([C@@H](C)CO)C[C@@H]2C)cc1	none
C[C@H]1CCCCO[C@@H](CN(C)Cc2ccncc2)[C@@H](C)CN([C@@H](C)CO)C(=O)c2cc(NS(=O)(=O)c3ccc(Cl)cc3)ccc2O1	none
N#CC1(NC(=O)COC(=O)c2cc([N+](=O)[O-])ccc2N2CCCC2)CCCCC1	CD40 NFkB inh 43.8
N#C[C@H]1[C@@H](c2ccc(C#Cc3ccc(F)cc3)cc2)[C@H](CO)N1C(=O)C1CCCC1	none
COc1cccc(C(=O)Nc2ccc3c(c2)C(=O)N(C)C[C@@H](OC)[C@@H](C)CN(C(=O)C2CCCC2)[C@H](C)CO3)c1	none
COc1ccc(CN(C)C[C@H]2OCCCC[C@H](C)Oc3ccc(NS(=O)(=O)c4ccc(Cl)cc4)cc3C(=O)N([C@H](C)CO)C[C@H]2C)cc1	CD40 NFkB inh 63
